Screens deposited in PubChem BioAssay by The Scripps Research Institute Molecular Screening Center.
Hits are enriched below; roughly 3.5% of the tested compounds scored in any of these assays.
MITF primary: MITF inhibitors, primary screen, biochemical, AlphaScreen, human | 650,000 tested, 0.91% active | Microphthalmia-associated transcription factor (Homo sapiens), O75030 | AID 1259374, 2018 | inhibition, % at 2.6 µM | AlphaScreen MITF homodimerization, bead proximity signal; in the data active = inhibition above about 50%;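 note: 0% = vehicle wells with protein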
GPR151 ag: activators of human GPR151, primary screen, cell-based, PathHunter beta-arrestin, luminescence. G-protein coupled receptor 151 (Homo sapiens), Q8TDV0. PathHunter beta-arrestin GPR151 cells. activation, % at 11.2 µM. 650,000 tested, 1% active; in the data active = activation above about 4.9%;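 note: 0% = median of compound wells and 100% = cells with positive control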
FBW7 activator: FBW7 E3 ligase activators, primary screen, biochemical, AlphaScreen, human; F-box/WD repeat-containing protein 7 (Homo sapiens), Q969H0; AlphaScreen FBW7–phospho-cyclin E peptide binding, activator screen; normalized activity (activation), % at 26.1 µM; 650,000 tested, 0.13% active; AID 1259310, 2017; in the data active = normalized activity above about 1.9%;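 note: purified mutant Fbw7 with reduced substrate affinity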
TEAD-YAP inh: TEAD-YAP interaction inhibition, primary screen, TEAD-YAP interaction inhibitor project, luminescence, HEK-TIYL cells; TEAD-Gal4/YAP UAS-luciferase luminescence; inhibition, % at 9.12 µM; 640,000 tested, 1.4% active; in the data active = inhibition above about 32%;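 note: 0% = median of test compound wells and 100% = reference inhibitor wells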
GPR151 confirm: GPR151 activators, triplicate retest, confirmation, cell-based, PathHunter beta-arrestin, luminescence; shares compounds with GPR151 ag; activation, % at 11.2 µM; GPR151 PathHunter beta-arrestin cells, 90 min; % of EA-reagent control over plate median; 6,700 tested, under 10 active;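 active = mean percent activation across replicates above the confirmation screen cutoff of 4.91%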
GPR119 ag: GPR119 activators in beta-arrestin cells, counter-screen for GPR151 activator project, cell-based, PathHunter beta-arrestin, luminescence, triplicate; shares compounds with GPR151 ag; 90 min; 0 = compound-well median, 100 = enzyme-acceptor control; activation, % at 11.2 µM; 6,700 tested, 0.3% active; AID 1508611, 2020;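 active = mean percent activation in the counterscreen above 29.09%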;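 note: counterscreen on off-target GPR119 to flag nonselective hits from the GPR151 activator screen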
* hit, by the source's call.

What do the screens show for `Cc1cc(C(=O)CCl)c(C)n1CC1CCCO1` (configuration not stated)?
MITF primary: 8.7; GPR151 ag: -0.9; FBW7 activator: -0.3; TEAD-YAP inh: -7.2

What do the screens show for `FC(F)(F)c1ccc(Cn2cnc3c(NC4CC4)nc(Nc4ccc(N5CCOCC5)cc4)nc32)cc1`?
MITF primary: 6.9; GPR151 ag: 1.6; FBW7 activator: 0.1; TEAD-YAP inh: -7.1

What do the screens show for `O=C1CCCN1CC(=O)N1CCCC(n2nc(-c3cccs3)ccc2=O)C1` (configuration not stated)?
MITF primary: 5.0; GPR151 ag: 0.2; FBW7 activator: -0.1; TEAD-YAP inh: -1.2

Results for O=C(NC(=O)c1ccc(Cn2cc(C(F)(F)F)ccc2=O)cc1)Nc1cccnc1 ?
MITF primary: -7.8; GPR151 ag: 5.2*; FBW7 activator: -0.2; TEAD-YAP inh: -0.2; GPR151 confirm: -0.9; GPR119 ag: -11.1

How did Cc1cc(C)n2nc(C(=O)N/N=C/c3ccccc3)nc2n1 do in these assays?
MITF primary: -0.8; GPR151 ag: 10.5*; FBW7 activator: -0.3; TEAD-YAP inh: -3.7; GPR151 confirm: -1.1; GPR119 ag: -7.7

Results for CCC(C)(C)C1CCc2c(sc(NC(=O)c3ccccc3OC)c2C(N)=O)C1 (configuration not stated) ?
MITF primary: -3.0; GPR151 ag: 8.1*; FBW7 activator: -0.1; TEAD-YAP inh: -2.6; GPR151 confirm: 0.3; GPR119 ag: 4.9

Results for O=C(NCCCN1CCCC1=O)c1cccc(Nc2ccc3ncccc3c2)c1 ?
MITF primary: 12.8; GPR151 ag: -2.0; FBW7 activator: 0.1; TEAD-YAP inh: -8.5

What do the screens show for `N#C/C(=C\c1ccccc1)c1nn(CCO)c(N)c1C#N`?
MITF primary: 15.5; GPR151 ag: 1.8; FBW7 activator: 0.2; TEAD-YAP inh: -16.7

How did O=C(Cn1cnc2sc3c(c2c1=O)CCCC3)NC1CCCCCC1 do in these assays?
MITF primary: -8.5; GPR151 ag: -1.5; FBW7 activator: 0.0; TEAD-YAP inh: -3.2

How did Cc1ccccc1OCC(=O)Nc1ccc(Cl)c(-c2nc3ccccc3s2)c1 do in these assays?
MITF primary: -7.1; GPR151 ag: 6.4*; FBW7 activator: -0.1; TEAD-YAP inh: -2.6; GPR151 confirm: 0.6; GPR119 ag: 19.9

What do the screens show for `CCN1C(=O)/C(=C/c2cc(C)n(C3CCCC3)c2C)C(=O)NC1=S`?
MITF primary: 21.0; GPR151 ag: 6.3*; FBW7 activator: 0.0; TEAD-YAP inh: -0.1; GPR151 confirm: -0.5; GPR119 ag: -11.3

Results for Oc1ccc2ncccc2c1C(Nc1ccccn1)c1ccco1 (configuration not stated) ?
MITF primary: 7.9; GPR151 ag: 30.7*; FBW7 activator: 0.1; TEAD-YAP inh: 5.8; GPR151 confirm: 1.9; GPR119 ag: 13.7

What do the screens show for `O=C(NCC1(c2ccccc2)CCCC1)C1CC12CCN(C(=O)C1CCOC1)CC2` (configuration not stated)?
MITF primary: -12.7; GPR151 ag: 1.3; FBW7 activator: 0.0; TEAD-YAP inh: 15.0

How did Cc1cc(Nc2ccc3c(c2)OCO3)nc(Nc2nc3ccccc3n2C)n1 do in these assays?
MITF primary: -9.5; GPR151 ag: 7.4*; FBW7 activator: -0.1; TEAD-YAP inh: 0.4; GPR151 confirm: 0.4; GPR119 ag: -1.3

How did COc1cccc(NC(=O)c2ccc(-c3cccc(OC)c3)nc2N2CCOCC2)c1 do in these assays?
MITF primary: 15.4; GPR151 ag: 1.3; FBW7 activator: 0.0; TEAD-YAP inh: -12.9

How did CC1=C(C)/C(=N\S(=O)(=O)c2ccccc2)C=C(Cl)C1=O do in these assays?
MITF primary: 6.2; GPR151 ag: -0.5; FBW7 activator: -0.1; TEAD-YAP inh: 1.4

How did CCCCCCCn1c(Cc2ccccc2)nc2ccccc21 do in these assays?
MITF primary: -0.7; GPR151 ag: 5.8*; FBW7 activator: 0.1; TEAD-YAP inh: -4.0; GPR151 confirm: -0.4; GPR119 ag: -1.4
